Z-score and composite z-score data for seven molecules are collected here from PubChem BioAssay.

Activity calls are given as the source filed them.

Assay [1] can be described thus: E. coli DRC41 culture turbidity changes, primary screen, E. coli filamentation inducer project, strain DRC41, OD650, 48 h (AID 1152).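 Further: E. coli MC1000 strain DRC41 lacking acrAB efflux pump and sulA.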 As to conditions: E. coli DRC41 (acrAB sulA), higher = more signal, called active from +8 up or from −8 down.
Assay [2] in a line: small-molecule binders of probe aLefty1, primary screen, biochemical, small-molecule microarray, 635/667 nm fluorescence (AID 1153).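 Further: score merges spot fluorescence with signal-to-noise ratio from the scanned slide images.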 As to conditions: higher = more signal.
Assay [3] is described as follows: PSAC antagonists in infected red cells, primary screen, cell-based, P. falciparum Indochina, OD700, 1 h (AID 1154). To be noted: P. falciparum Indochina infected RBC osmotic lysis, higher = more signal, called active from +8 up or from −8 down.
Assay [4] is described as follows: PSAC antagonists in infected red cells, primary screen, cell-based, P. falciparum Indochina, OD700, 2 h (AID 1155).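 Further: lysis reports solute entry through the parasite surface anion channel PSAC; channel blockers reduce lysis of infected cells.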 To be noted: P. falciparum Indochina infected erythrocytes, osmotic lysis OD700; higher = more signal, called active from +8 up or from −8 down.
A short description of assay [5]: osmotic lysis modulators in infected erythrocytes, primary screen, PSAC antagonist project, cell-based, P. falciparum Indochina, OD700, 3 h (AID 1156). To be noted: higher = more signal, called active from +8 up or from −8 down.
A short description of assay [6]: PSAC antagonists in infected red cells, primary screen, cell-based, P. falciparum Indochina, OD700, 18 h (AID 1157). To be noted: P. falciparum Indochina infected erythrocytes, osmotic lysis OD700, 18 h; higher = more signal, called active from +8 up or from −8 down.
Assay [7] in a line: modulators of S6 phosphorylation in cells, primary screen, cell-based, A549, cytoblot, luminescence, serum-stimulated (AID 1158).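 Further: serum-stimulated A549 lung adenocarcinoma cells; signal is phosphorylated S6 detected by cytoblot immunostaining with HRP secondary.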 As to conditions: A549 phospho-S6 cytoblot, 5 h, higher = more signal.
In assay [8] the target is NADPH oxidase 2 (Homo sapiens) (UniProt P04839). Kind of assay: NOX2-dependent H2O2 signal modulators, primary screen, NOX inhibitor project, cell-based, HEK293-NOX2, PMA-stimulated, Amplex Red fluorescence (AID 1159). Further: test concentration not given here. To be noted: 45 min, higher = more signal, called active from +8 up or from −8 down.
For assay [9], the target named is NADPH oxidase 4 (Homo sapiens) (UniProt Q9NPH5). Description: NOX4-dependent H2O2 signal modulators, primary screen, NOX inhibitor project, cell-based, HEK293-NOX4, tetracycline-induced, Amplex Red fluorescence (AID 1160). As to conditions: 45 min, higher = more signal, called active from +8 up or from −8 down.
Assay [10] deals with NADPH oxidase 5 (Homo sapiens) (UniProt Q96PH1). Kind of assay: NOX5-dependent H2O2 signal modulators, primary screen, NOX inhibitor project, cell-based, HEK293-NOX5, Amplex Red fluorescence (AID 1161). To be noted: HEK293-NOX5, ionomycin, 45 min, higher = more signal.
Assay [11] is described as follows: A549 cell viability effects, profiling panel, calcein-AM fluorescence, 48 h, basal (AID 1162). Further: test concentration not given here. As to conditions: higher = more signal.
A short description of assay [12]: adipocyte viability effects, profiling panel, cell-based, 3T3-L1 adipocytes, calcein-AM fluorescence, 48 h, basal (AID 1163). Further: test concentration not given here. As to conditions: 3T3-L1 adipocytes viability, higher = more signal.
The nature of assay [13]: HepG2 cell viability effects, profiling panel, calcein-AM fluorescence, 48 h, basal (AID 1164). Further: test concentration not given here. To be noted: higher = more signal.
A short description of assay [14]: MM1S cell viability effects, profiling panel, calcein-AM fluorescence, 48 h, basal (AID 1165).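 Further: viability of MM1S multiple myeloma cells under basal unstimulated conditions; test concentration not given here.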 To be noted: higher = more signal.
A short description of assay [15]: basal RPMI8226 viability, no added stimulus, profiling panel, cell-based, calcein-AM fluorescence, 48 h, PK04 Diversity Set (AID 1166).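 Further: cells grown under basal conditions without added stimulus; test concentration not given here.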 To be noted: RPMI8226 myeloma viability, higher = more signal.
Assay [16] can be described thus: basal HepG2 mitochondrial membrane potential changes, profiling panel, cell-based, JC-1 fluorescence, 24 h, 100 nL compound (AID 1167). Further: test concentration not given here. To be noted: higher = more signal.
A short description of assay [17]: basal 3T3-L1 adipocyte mitochondrial potential changes, profiling panel, cell-based, JC-1 fluorescence, 3T3-L1 adipocytes, 24 h, 100 nL compound (AID 1168). Further: test concentration not given here. As to conditions: JC-1 mitochondrial fluorescence, higher = more signal, called active from +8 up or from −8 down.
Assay [18] is described as follows: basal RPMI8226 mitochondrial membrane potential changes, profiling panel, cell-based, JC-1 fluorescence, 24 h, 100 nL compound (AID 1169). Further: test concentration not given here. As to conditions: RPMI8226 myeloma, JC-1 mitochondrial potential fluorescence, higher = more signal.
A short description of assay [19]: basal MM1S mitochondrial membrane potential changes, profiling panel, cell-based, JC-1 fluorescence, 24 h, 100 nL compound (AID 1170). Further: test concentration not given here. As to conditions: higher = more signal.
The nature of assay [20]: A549 lung cancer cell viability effects, profiling panel, resazurin fluorescence, 24 h, PK04 Diversity Set (AID 1171). Further: test concentration not given here. To be noted: higher = more signal, called active from +8 up or from −8 down. On the technique in general: Resazurin is reduced to fluorescent resorufin, in cell work by metabolically active cells.

Sequence of NADPH oxidase 4 (Homo sapiens) (Q9NPH5 whole entry, looked up): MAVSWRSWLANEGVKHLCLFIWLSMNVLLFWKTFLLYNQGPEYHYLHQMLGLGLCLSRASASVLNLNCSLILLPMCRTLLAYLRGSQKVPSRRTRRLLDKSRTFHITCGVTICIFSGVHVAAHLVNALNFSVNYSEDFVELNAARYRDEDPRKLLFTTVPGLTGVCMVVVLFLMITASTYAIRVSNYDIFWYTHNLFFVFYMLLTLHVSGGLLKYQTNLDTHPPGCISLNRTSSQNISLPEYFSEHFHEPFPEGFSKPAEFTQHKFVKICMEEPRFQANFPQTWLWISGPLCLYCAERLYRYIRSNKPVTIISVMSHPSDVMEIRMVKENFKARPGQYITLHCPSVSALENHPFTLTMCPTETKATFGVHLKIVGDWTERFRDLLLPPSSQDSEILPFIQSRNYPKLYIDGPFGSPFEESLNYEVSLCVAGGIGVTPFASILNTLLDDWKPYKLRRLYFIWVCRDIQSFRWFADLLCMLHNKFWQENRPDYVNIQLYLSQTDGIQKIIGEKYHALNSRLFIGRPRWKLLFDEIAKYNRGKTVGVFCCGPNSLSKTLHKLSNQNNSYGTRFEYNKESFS
Sequence of NADPH oxidase 5 (Homo sapiens) (Q96PH1 whole entry, looked up): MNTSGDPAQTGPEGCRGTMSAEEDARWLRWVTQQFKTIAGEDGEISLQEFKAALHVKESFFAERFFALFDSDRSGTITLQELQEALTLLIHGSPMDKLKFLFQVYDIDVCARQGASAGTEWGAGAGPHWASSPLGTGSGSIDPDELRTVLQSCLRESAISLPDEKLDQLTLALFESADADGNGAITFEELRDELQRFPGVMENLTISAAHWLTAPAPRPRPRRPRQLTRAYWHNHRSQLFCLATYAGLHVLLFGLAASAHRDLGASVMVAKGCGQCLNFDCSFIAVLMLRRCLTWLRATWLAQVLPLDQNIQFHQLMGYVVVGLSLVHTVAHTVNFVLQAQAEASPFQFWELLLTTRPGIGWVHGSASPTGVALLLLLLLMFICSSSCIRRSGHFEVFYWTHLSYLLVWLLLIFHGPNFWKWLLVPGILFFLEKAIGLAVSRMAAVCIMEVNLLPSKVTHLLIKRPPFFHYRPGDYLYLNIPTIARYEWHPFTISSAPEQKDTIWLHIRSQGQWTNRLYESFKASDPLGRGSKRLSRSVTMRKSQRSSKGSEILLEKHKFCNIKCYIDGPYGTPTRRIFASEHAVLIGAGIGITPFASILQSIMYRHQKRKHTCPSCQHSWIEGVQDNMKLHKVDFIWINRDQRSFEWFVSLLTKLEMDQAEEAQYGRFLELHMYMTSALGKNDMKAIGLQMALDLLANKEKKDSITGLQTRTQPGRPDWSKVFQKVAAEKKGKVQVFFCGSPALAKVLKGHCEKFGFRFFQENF
Sequence of NADPH oxidase 2 (Homo sapiens) (P04839 whole entry, looked up): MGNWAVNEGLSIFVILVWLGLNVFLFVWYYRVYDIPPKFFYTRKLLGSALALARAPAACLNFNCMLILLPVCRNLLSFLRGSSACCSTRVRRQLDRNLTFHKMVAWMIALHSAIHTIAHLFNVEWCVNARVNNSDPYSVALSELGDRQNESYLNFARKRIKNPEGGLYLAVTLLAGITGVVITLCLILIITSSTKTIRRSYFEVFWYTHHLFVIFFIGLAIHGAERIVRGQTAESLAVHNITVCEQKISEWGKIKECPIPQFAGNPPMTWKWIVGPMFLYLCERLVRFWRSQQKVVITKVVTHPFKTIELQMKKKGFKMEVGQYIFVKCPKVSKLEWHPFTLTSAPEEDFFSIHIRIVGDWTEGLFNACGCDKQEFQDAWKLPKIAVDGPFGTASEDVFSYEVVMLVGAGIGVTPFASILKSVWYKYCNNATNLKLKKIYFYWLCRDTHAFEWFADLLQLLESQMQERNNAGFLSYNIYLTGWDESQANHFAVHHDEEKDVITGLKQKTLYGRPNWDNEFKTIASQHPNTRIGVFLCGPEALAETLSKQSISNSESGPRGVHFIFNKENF

Take `C=CCC(OC(C)=O)[C@@H]1[C@@H](N(Cc2cc3ccccc3o2)C(=O)c2ccc(C)cc2)c2cc(OCCCO)ccc2N1C(=O)c1ccc2ccccc2c1` (stereo not given in full): the z-score in assay [1] was 2.19 (inactive); in [3], 1.32 (inactive); in assay [4] it was 0.393 (inactive); in [5] it was -0.44 (inactive); in assay [6], 0.0878 (inactive); in assay [7], 0.147. For the same molecule, the z-score in assay [8] is 0.355 (inactive); in assay [9] it was 0.89 (inactive); in assay [10], 2.7; in [11], 1.37; in [12], 0.595; in assay [13], 1.89. In addition, the z-score was 1.14 in assay [14]; 0.671 in [15]; 2.27 in assay [16]; -0.409 (inactive) in [17]; 0.33 in assay [18]; 0.748 in assay [19]. The z-score in assay [20] was 1.43 (inactive). The composite z-score in assay [2] worked out at 0.168.

For the molecule `CCOC(=O)C1=CCC(C(C)(C)C)N(S(=O)(=O)c2ccc(C)cc2)C1` (stereo not given), the z-score is -1.32 (inactive) in assay [1]; 1.53 (inactive) in assay [3]; 0.768 (inactive) in assay [4]; 0.281 (inactive) in assay [5]; 0.289 (inactive) in assay [6]; -0.693 in assay [7]. Further, the z-score in assay [8] is -0.124 (inactive); in assay [9] it was -1.21 (inactive); in [10], 0.194; in assay [11] it was -0.723; in assay [12], -0.194; in assay [13], -0.157. The z-score in assay [14] is -2.31; in assay [15], -1.28; in [16] it was -1; in [17], 0.161 (inactive); in [18], -0.1; in [19] it was -0.562. The z-score in assay [20] is 0.613 (inactive). The molecule also had a composite z-score in [2] of 0.0494.

With `COC(=O)[C@@]1(Cc2ccc(OC)cc2)[C@H]2c3cc(C(=O)N(C)C)n(Cc4c(OC)[nH]cc(C)c4=O)c3C[C@H]2CN1C(=O)c1ccccc1`, the z-score in assay [1] was -0.348 (inactive); in assay [3], 0.275 (inactive); in [4] it was -0.997 (inactive); in [5], -0.456 (inactive); in [6], -2.25 (inactive); in assay [7], 2.46. Besides, the z-score was 0.689 (inactive) in assay [8]; -0.265 (inactive) in [9]; -3.64 in assay [10]; 0.249 in assay [11]; -0.0161 in [12]; 1.17 in [13]. The z-score is 0.685 in [14]; 1.13 in [15]; 1.95 in [16]; 0.274 (inactive) in assay [17]; -0.213 in assay [18]; -1.65 in assay [19]. Also, the z-score in assay [20] was -1.52 (inactive). For the same molecule, the composite z-score in assay [2] amounted to 0.276.

Regarding `CCOC(=O)C[C@H]1[C@H](OC(=O)c2ccc(-c3ccccc3)cc2)[C@@H](NC(=O)c2ccc3ccccc3c2)c2cc(OCCCO)ccc2N1C(=O)Cc1ccc(OC)cc1`, the z-score in assay [1] was 0.107 (inactive); in assay [3], 2.49 (inactive); in assay [4], 0.927 (inactive); in assay [5], 1.21 (inactive); in assay [6], 0.263 (inactive); in [7] it was 0.452. The z-score was -1.1 (inactive) in assay [8]; -0.0144 (inactive) in assay [9]; -1.47 in assay [10]; 0.0289 in assay [11]; 0.965 in assay [12]; 0.0837 in assay [13]. In addition, the z-score in assay [14] is -0.379; in [15], 0.0182; in assay [16], 2.96; in assay [17], -0.000915 (inactive); in [18] it was 0.462; in assay [19], 0.189. In addition, the z-score in assay [20] was 0.24 (inactive). In assay [2], this molecule displayed a composite z-score of -0.304.

As for `O=C1C2C=CC(C(O)c3ccc(B(O)O)cc3)N(Nc3ccccc3)C2C(=O)N1c1ccccc1` (stereo not given), the z-score in assay [1] was -1.52 (inactive); in [3], 1.07 (inactive); in assay [4] it was -0.447 (inactive); in assay [5] it was 0.977 (inactive); in [6] it was -0.447 (inactive); in assay [7], 0.64. Also, the z-score in assay [8] is -3.57 (inactive); in assay [9], -5.02 (inactive); in assay [10] it was -7.63; in assay [11], -1.52; in [12] it was -0.305; in [13], -1.38. The z-score in assay [14] is -1.74; in assay [15] it was -2.12; in assay [16], -2.75; in assay [17], -0.654 (inactive); in assay [18] it was -0.162; in assay [19], -0.613. Also, the z-score in [20] was -0.742 (inactive). The composite z-score in [2] came out at 0.0315.

For `COc1ccc(C(O)C2C=CC3C(=O)N(C)C(=O)C3N2Nc2ccccc2)cc1OCc1ccccc1` (stereo not given), the z-score in [1] is -1.69 (inactive); in [3], 1.68 (inactive); in assay [4], 1.36 (inactive); in assay [5], 0.272 (inactive); in [6], 1.1 (inactive); in assay [7], -1.17. Besides, the z-score is -1.25 (inactive) in assay [8]; -4.36 (inactive) in [9]; -2.57 in assay [10]; -0.433 in [11]; -0.621 in assay [12]; -0.269 in assay [13]. The z-score is -0.23 in assay [14]; -0.427 in assay [15]; -1.7 in assay [16]; -0.989 (inactive) in assay [17]; 0.324 in [18]; 0.0666 in assay [19]. The z-score in assay [20] is 1.88 (inactive). The composite z-score in [2] turned out to be 0.0451.

In the case of `Cc1ccc(S[C@]2(C(=O)NCc3ccccc3)CC(=O)N(Cc3ccccc3Cl)[C@@H]2c2ccc(CO)cc2I)cc1`, the z-score in assay [1] was 0.196 (inactive); in [3], 3.44 (inactive); in assay [4], 0.68 (inactive); in [5] it was 1.9 (inactive); in assay [6], 0.255 (inactive); in assay [7], 0.379. The z-score was 2.76 (inactive) in assay [8]; -0.824 (inactive) in [9]; 0.774 in assay [10]; 0.34 in [11]; 1.13 in [12]; -0.0653 in assay [13]. The z-score was -1.73 in assay [14]; -1.65 in [15]; -0.44 in assay [16]; 0.376 (inactive) in assay [17]; -0.0557 in assay [18]; -2.15 in [19]. Also, the z-score in assay [20] was 1.6 (inactive). This molecule returned a composite z-score in [2] of 0.0903.
